Compounds without any hit were thinned out: in the full panel of roughly 83,000, 20% have a hit.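 Testing used 96-well plates and a 48-hour single-concentration exposure. Example: -40 means 40% of the starting cells died.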 Unmarked numbers belong to inactive results. Calls of active or inactive are those of the source. How the source made its calls: active means growth percent below 10; inactive means the rest.

Among the test systems are NCI-H23 lung; NCI-H226 lung; NCI-H322M lung; HOP-62 NSCLC; NCI-H460 lung; HOP-92 NSCLC; A549/ATCC NSCLC; 786-0 renal; COLO 205 colon; DU-145 prostate; K-562 leukemia; MALME-3M melanoma; MDA-MB-231 breast; RXF 393 renal; SF-268 CNS; SF-295 CNS; SF-539 CNS; UACC-257 melanoma; M14 melanoma.
What all share (experiment): NCI-60 one-dose screen, 48 h (100 = growth as untreated, 0 = no growth, -100 = all killed)
Common to all, as to conditions: 10 µM unless noted

In the case of `Cc1sc2nc(NCCc3cccs3)[nH]c(=O)c2c1C`, the growth in the experiment with NCI-H23 lung is 98.5%; in the experiment on NCI-H226 lung, 83.2%; with NCI-H322M lung, 104%; in the experiment with HOP-62 NSCLC it was 68.4%; in the experiment on NCI-H460 lung, 95.7%; in the experiment on HOP-92 NSCLC, 93.3%. The growth in the experiment with A549/ATCC NSCLC is 58.7%; in the experiment with 786-0 renal it was 81.6%; in the experiment with COLO 205 colon, 91%; in the experiment with DU-145 prostate it was 94.7%; with K-562 leukemia, 82.5%; with MALME-3M melanoma, 98.7%. For the same compound, the growth in the experiment with MDA-MB-231 breast was 92.5%; in the experiment on RXF 393 renal it was 78.9%; with SF-268 CNS, 95.4%; in the experiment with SF-295 CNS, 82.8%; in the experiment with SF-539 CNS, 91.4%; with UACC-257 melanoma, 72%. Moreover, the growth in the experiment with M14 melanoma was 82.9%.
On to `Cc1cc(C)cc(S(=O)(=O)n2ccc(-c3ccc4c(c3)CCC(C)(C)O4)n2)c1`, for which the growth with NCI-H23 lung was 73.6%; in the experiment with NCI-H226 lung, 66.8%; in the experiment with NCI-H322M lung it was 92%; in the experiment on HOP-62 NSCLC it was 116%; in the experiment on NCI-H460 lung, 84.4%; with HOP-92 NSCLC it was 78.1%. Moreover, the growth with A549/ATCC NSCLC is 80.8%; in the experiment on 786-0 renal, 82.8%; in the experiment with COLO 205 colon, 103%; in the experiment on DU-145 prostate it was 89.8%; in the experiment with K-562 leukemia it was 85.7%; with MALME-3M melanoma it was 82.9%. The growth was 93.5% in the experiment with MDA-MB-231 breast; 77.3% in the experiment with RXF 393 renal; 88.3% in the experiment with SF-268 CNS; 85% in the experiment with SF-295 CNS; 99.9% in the experiment with SF-539 CNS; 89.6% in the experiment with UACC-257 melanoma. Besides, in the experiment on M14 melanoma, the growth is 82.7%.
Regarding `CC(=O)N1N=C(c2ccc(Cl)cc2)CC1c1c(C)nn(-c2ccccc2)c1N(C)Cc1ccccc1` (configuration not stated), the growth in the experiment with NCI-H23 lung was 78.3%; with NCI-H226 lung it was 67%; in the experiment on NCI-H322M lung it was 91.4%; in the experiment on HOP-62 NSCLC it was 74.3%; in the experiment with NCI-H460 lung, 79%; in the experiment on HOP-92 NSCLC it was 55.2%. The growth is 53.5% in the experiment on A549/ATCC NSCLC; 84.7% in the experiment on 786-0 renal; 74.9% in the experiment on COLO 205 colon; 94.5% in the experiment on DU-145 prostate; 61.9% in the experiment with K-562 leukemia; 83.1% with MALME-3M melanoma. Moreover, the growth in the experiment with MDA-MB-231 breast is 81.1%; in the experiment with RXF 393 renal it was 72.7%; with SF-268 CNS it was 77.8%; in the experiment with SF-295 CNS it was 82.7%; in the experiment with SF-539 CNS, 93.8%; in the experiment on UACC-257 melanoma it was 50.4%. Also, the growth with M14 melanoma was 79.9%.
Regarding `O=C(CC(C(=O)c1ccccc1)N1CCN(Cc2ccccc2)CC1)c1ccccc1` (configuration not stated), the growth in the experiment on NCI-H23 lung is 84%; in the experiment with NCI-H226 lung, 104%; in the experiment with NCI-H322M lung it was 112%; with HOP-62 NSCLC, 104%; with NCI-H460 lung, 104%; in the experiment on HOP-92 NSCLC, 80.7%. For the same compound, the growth is 98% in the experiment with A549/ATCC NSCLC; 95.8% in the experiment with 786-0 renal; 70.3% in the experiment on COLO 205 colon; 86.2% in the experiment on DU-145 prostate; 19.5% with K-562 leukemia; 110% in the experiment with MALME-3M melanoma. The growth with MDA-MB-231 breast is 96%; in the experiment on RXF 393 renal it was 95%; in the experiment on SF-268 CNS it was 106%; in the experiment with SF-295 CNS it was 109%; in the experiment with SF-539 CNS, 93.8%; in the experiment with UACC-257 melanoma it was 93.7%. The growth with M14 melanoma was 77.9%.
With `O=C1/C=C/[C@@H](O)[C@@H]2C[C@@H](O)C[C@H]2/C=C/CCC[C@H](CO)O1`, the growth is 13.5% in the experiment with NCI-H23 lung; -63.4% (active) with NCI-H226 lung; 41.7% in the experiment on NCI-H322M lung; 43.6% in the experiment on HOP-62 NSCLC; 45.1% in the experiment with NCI-H460 lung; 58.3% with HOP-92 NSCLC. The growth was 31.3% with A549/ATCC NSCLC; -59.6% (active) in the experiment on 786-0 renal; -71.6% (active) in the experiment with COLO 205 colon; 92.9% in the experiment with DU-145 prostate; 46.8% with K-562 leukemia; 7.5% (active) in the experiment on MALME-3M melanoma. The growth is 3.23% (active) with MDA-MB-231 breast; -29.9% (active) in the experiment with RXF 393 renal; 20.6% in the experiment on SF-268 CNS; 23.9% in the experiment with SF-295 CNS; 34.8% in the experiment with SF-539 CNS; 29.9% with UACC-257 melanoma. Besides, the growth in the experiment with M14 melanoma was 11.6%.
For the compound `CO[C@H]1/C=C/O[C@@]2(C)Oc3c(C)c(O)c4c(O)c(c(/C=N/N5C(C)CN(Cc6ccc(C#N)cc6)CC5C)c(O)c4c3C2=O)NC(=O)/C(C)=C\C=C\[C@H](C)[C@H](O)[C@@H](C)[C@@H](O)[C@@H](C)[C@H](OC(C)=O)[C@@H]1C` (some centres not stated), the growth in the experiment on NCI-H23 lung is 11.5%; with NCI-H226 lung, 49.5%; in the experiment on NCI-H322M lung, 28.7%; in the experiment with HOP-62 NSCLC, 43.8%; in the experiment on NCI-H460 lung it was 3.3% (active); with HOP-92 NSCLC, 27.1%. Also, the growth in the experiment on A549/ATCC NSCLC was 21.7%; with 786-0 renal it was 14.1%; in the experiment on COLO 205 colon it was 1.58% (active); with DU-145 prostate it was 45.3%; in the experiment with K-562 leukemia, 16.3%; in the experiment with MALME-3M melanoma, 8.74% (active). Moreover, the growth was 90.3% with MDA-MB-231 breast; 43.7% with RXF 393 renal; 35% in the experiment on SF-268 CNS; 0.574% (active) in the experiment with SF-295 CNS; 16% with SF-539 CNS; 45.1% in the experiment with UACC-257 melanoma. In the experiment on M14 melanoma, the growth is 36.8%.
Take `Cc1ccc2nc(SCC(=O)Nc3ccc(-c4nc5ccccc5s4)c(Cl)c3)[nH]c2c1`: the growth was 109% with NCI-H23 lung; 98.7% in the experiment with NCI-H226 lung; 101% with NCI-H322M lung; 114% with HOP-62 NSCLC; 116% in the experiment on NCI-H460 lung; 98% in the experiment with HOP-92 NSCLC. The growth in the experiment with A549/ATCC NSCLC was 98.3%; in the experiment on 786-0 renal, 98.1%; in the experiment on COLO 205 colon, 107%; in the experiment with DU-145 prostate it was 132%; with K-562 leukemia, 109%; with MALME-3M melanoma, 131%. In addition, the growth in the experiment on MDA-MB-231 breast was 113%; in the experiment on RXF 393 renal, 98.6%; in the experiment with SF-268 CNS it was 105%; in the experiment with SF-295 CNS, 106%; in the experiment on SF-539 CNS it was 109%; in the experiment with UACC-257 melanoma it was 96.9%. Besides, in the experiment with M14 melanoma, the growth was 111%.
Consider `N#Cc1c(NC(=O)c2ccco2)[n+]([O-])c2cc(Cl)c(Cl)cc2[n+]1[O-]`, for which the growth in the experiment on NCI-H23 lung was 86.3%; in the experiment with NCI-H226 lung, 106%; in the experiment with NCI-H322M lung, 121%; with HOP-62 NSCLC it was 137%; in the experiment on NCI-H460 lung it was 109%; in the experiment with HOP-92 NSCLC, 212%. Further, the growth was 96.6% with A549/ATCC NSCLC; 107% with 786-0 renal; 114% with COLO 205 colon; 103% in the experiment with DU-145 prostate; 96.4% in the experiment on K-562 leukemia; 123% with MALME-3M melanoma. For the same compound, the growth is 93.9% in the experiment on MDA-MB-231 breast; 91.3% in the experiment with RXF 393 renal; 114% in the experiment with SF-268 CNS; 135% in the experiment with SF-295 CNS; 90.4% in the experiment on SF-539 CNS; 99.3% in the experiment with UACC-257 melanoma. Moreover, in the experiment with M14 melanoma, the growth is 142%.

The record behind these values is PubChem BioAssay (NCI).
